The record followed here is PubChem BioAssay (NCATS).

Structures are written as SMILES. Results filed as inconclusive are left out. The source made the active and inactive calls. Unless noted, calls follow the shape of the full dose curve.

The target of experiment [1] is Mitogen-activated protein kinase 10 (Mus musculus) (UniProt Q61831). As to the kind of experiment: JNK3 AlphaScreen Assay (AID 530; active = well fitted curve in either direction with a large enough effect, not every such curve was filed as active;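 also: kinase came from lysate of stimulated human HepG2 cells; signal reports phosphorylation of biotinylated GST-cJun 1-79 at Ser73 with 10 µM ATP; % is scaled to controls: 0 for no effect and ±100 for the full control effect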). Conditions: JNK3 lysate, c-Jun phosphorylation; series mostly up to 57.1 µM. Summed up:
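Pre-activated (IL-1β/TNFα) JNK3 in HepG2 lysates phosphorylates biotin-GST-cJun(1-79), 10 uM ATP; anti-phospho-cJun(Ser73) AlphaScreen read at room temperature, pH 7.6 Tris buffer. Compounds pre-incubated 15 min as titrations.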

Experiment [2] concerns the target Estrogen receptor (Homo sapiens) (UniProt P03372). As to the kind of experiment: qHTS assay for small molecule antagonists of estrogen receptor alpha signaling (AID 588513; active = well fitted curve in the direction sought with a large enough effect in the signal ratio, with a control signal flat, not every such curve was filed as active; the % refers to the signal ratio; also: % is scaled to controls: 0 for no effect and ±100 for the full control effect). The conditions noted are these: ER-alpha-UAS-bla HEK293, beta-lactamase ratio, antagonist mode; series mostly up to 76.9 µM. Summed up:
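ER-alpha-UAS-bla GripTite HEK 293 cells in 2% charcoal/dextran-treated FBS medium; compounds titrated (1:2, duplicate), then stimulated with 0.5 nM 17-beta-estradiol for 18 h at 37C. CCF4 beta-lactamase fluorescence; Hill-fit IC50 and efficacy.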

The target of experiment [3] is Glucocorticoid receptor (Homo sapiens) (UniProt P04150). As to the kind of experiment: qHTS assay for small molecule agonists of glucocorticoid receptor signaling (AID 588532; active = well fitted curve in the direction sought with a large enough effect in the signal ratio, with a control signal flat; the % refers to the signal ratio;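 also: 100% = dexamethasone at 0.1 µM and 0% = DMSO only wells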). The conditions noted are these: HeLa MMTV-bla, beta-lactamase ratio, agonist, 18 h; stronger effect = higher value; percent of dexamethasone control, DMSO zero. Summed up: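 Cells were plated and rested 3-5 h at 37 C, compounds were added in titration and incubated 18 h, then CCF4 substrate was loaded for 2 h at RT before reading blue/green fluorescence. EC50 came from Hill-equation fitting.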
Sequence of Glucocorticoid receptor (Homo sapiens) (P04150 whole entry, looked up): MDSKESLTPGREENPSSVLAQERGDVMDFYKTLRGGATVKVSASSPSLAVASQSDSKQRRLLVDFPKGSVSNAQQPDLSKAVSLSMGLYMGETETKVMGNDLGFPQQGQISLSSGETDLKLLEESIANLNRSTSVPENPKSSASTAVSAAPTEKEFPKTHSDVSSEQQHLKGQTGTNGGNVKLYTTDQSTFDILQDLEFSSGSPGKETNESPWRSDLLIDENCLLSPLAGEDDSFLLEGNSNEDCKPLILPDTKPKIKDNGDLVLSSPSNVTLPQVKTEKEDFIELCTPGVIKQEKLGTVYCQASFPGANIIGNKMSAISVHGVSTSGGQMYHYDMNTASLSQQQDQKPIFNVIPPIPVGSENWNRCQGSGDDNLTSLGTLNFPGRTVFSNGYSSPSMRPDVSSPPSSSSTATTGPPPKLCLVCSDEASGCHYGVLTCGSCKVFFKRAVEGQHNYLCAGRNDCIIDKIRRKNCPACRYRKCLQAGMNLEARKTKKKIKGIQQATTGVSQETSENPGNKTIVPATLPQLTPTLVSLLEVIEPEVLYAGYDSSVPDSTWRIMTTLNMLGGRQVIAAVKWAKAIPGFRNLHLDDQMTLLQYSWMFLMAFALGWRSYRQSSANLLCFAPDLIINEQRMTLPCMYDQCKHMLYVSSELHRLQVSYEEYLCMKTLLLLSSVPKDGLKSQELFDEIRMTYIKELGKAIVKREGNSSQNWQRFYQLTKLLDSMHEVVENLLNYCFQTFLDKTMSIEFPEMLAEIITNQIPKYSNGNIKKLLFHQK

For experiment [4] the target is unchanged. As to the kind of experiment: qHTS assay for small molecule antagonists of glucocorticoid receptor signaling (AID 588533; active = well fitted inhibition curve with a large enough effect in the signal ratio, with a control signal flat, not every such curve was filed as active; the % refers to the signal ratio;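 also: cells stimulated with 2 nM dexamethasone as agonist; % is scaled to controls: 0 for no effect and ±100 for the full control effect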). The conditions noted are these: HeLa MMTV-bla, GRE beta-lactamase ratio, antagonist mode, 18 h; series mostly up to 76.8 µM. The method, boiled down: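 Antagonist-mode qHTS: compound titrations added to GRE-bla HeLa cells, then dexamethasone 2 nM final; 18 h, 37 C. CCF4 FRET fluorescence normalized to dexamethasone and DMSO; IC50 from Hill fit.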

Experiment [5] addresses Peroxisome proliferator-activated receptor gamma (Homo sapiens) (UniProt P37231). As to the kind of experiment: qHTS assay for small molecule agonists of peroxisome proliferator-activated receptor gamma signaling (AID 588536; active = well fitted curve in the direction sought with a large enough effect in the signal ratio, with a control signal flat, not every such curve was filed as active; the % refers to the signal ratio;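 also: 0% = DMSO basal wells and 100% = rosiglitazone at 2 µM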). Conditions: HEK293 PPARg-UAS-bla, beta-lactamase ratio, 16 h, percent of rosiglitazone response, DMSO as zero; series mostly up to 76.7 µM. The method, boiled down:
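Test agents, titrated, stimulated HEK293 UAS-bla cells overnight (16 h, 37 C). Substrate CCF4 was then added for two hours at room temperature before fluorescence reading.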

The target is the same in experiment [6]. As to the kind of experiment: qHTS assay for small molecule antagonists of peroxisome proliferator-activated receptor gamma signaling (AID 588537; active = well fitted inhibition curve with a large enough effect in the signal ratio, with a control signal flat, not every such curve was filed as active; the % refers to the signal ratio; also: potency is read from the fitted curve at half-maximal effect). The conditions noted are these: HEK293 PPARg-UAS-bla, beta-lactamase ratio, antagonist mode; series mostly up to 76.8 µM. The method, boiled down: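 PPARγ-UAS-bla HEK293 cells (3000/well) in 1% charcoal/dextran-stripped FBS are treated with compound, then stimulated with 50 nM rosiglitazone for 16 h at 37 °C. Read-out is CCF4 β-lactamase fluorescence after 2 h at RT. IC50 comes from Hill fits normalised to rosiglitazone and DMSO.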

The nature of experiment [7]: qHTS assay for small molecule agonists of the antioxidant response element (ARE) signaling pathway (AID 651741; active = well fitted activation curve with a large enough effect in the signal ratio; the % refers to the signal ratio; also: potency is read from the fitted curve at half-maximal effect; as to activation: % of control where 0% means no effect). Conditions: HepG2 ARE-bla reporter, beta-lactamase FRET ratio, 16 h; series mostly up to 96 µM. Summed up: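 CellSensor ARE-bla HepG2 cells (2,000/well) carrying ARE-driven beta-lactamase, exposed 16 h at 37 C. LiveBLAzer B/G FRET substrate added for 2 h at room temperature; fluorescence intensity read.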

A short description of experiment [8]: qHTS assay for small molecule activators of the nuclear factor-kappa B (NF-kB) signaling pathway (AID 651749; active = well fitted activation curve with a large enough effect in the signal ratio; the % refers to the signal ratio; also: % of control where 0% means no effect). Conditions: NF-kB-bla ME-180 cells, beta-lactamase FRET ratio, 16 h; stronger effect = higher value. Summed up:
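NF-kB-bla ME-180 cells carrying a beta-lactamase reporter under an NF-kB response element, 2,000 cells/well, exposed to compound for 16 hr at 37C; FRET-based beta-lactamase fluorescence read-out of pathway activation.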

Experiment [9] can be described thus: qHTS assay for small molecule disruptors of the mitochondrial membrane potential - 5 hr assay (AID 651755). Also: nearly all actives have a fitted effect of over 40% in size. Also: potency is read from the fitted curve at half-maximal effect. Conditions: JC-1-type ratio dye; series mostly up to 92.2 µM. The method, boiled down: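 HepG2 cells (2,000/well), attached overnight, exposed to compound 5 hr at 37C, then Mito-MPS dye 30 min. Fluorescence read for monomers (490/535 nm) and aggregates (540/590 nm).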

Experiment [10] is described as follows: Cell Viability - HepG2 (AID 433).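 Also: potency is read from the fitted curve at half-maximal effect; potency for ATP loss meaning cytotoxicity.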 Conditions: qHTS. Summed up: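 HepG2 cells, 1500 per well, treated 40 hr at 37 °C in complete medium; viability from intracellular ATP by CellTiter-Glo luminescence. Normalized to DMSO and 100 uM tamoxifen; AC50 from Hill fit of qHTS concentration-response.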
Experiment [11] in a line: Cell Viability - NIH 3T3 (AID 541; active = well fitted curve in the direction sought with a large enough effect; an effect the other way counts as inactive or inconclusive;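 also: plate controls were DMSO alone for no effect and tamoxifen positive control for full effect; nearly all actives have a fitted effect of over 25% in size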). The conditions noted are these: NIH 3T3 cell viability, qHTS; activity change, negative = cytotoxicity: at 92.2 µM (top of the series). The method, boiled down:
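Mouse NIH 3T3 fibroblasts, 1000 cells/well, rested 5 hr at 37 °C, then exposed to compound for 40 hr at 37 °C in complete medium. Viability read as intracellular ATP by CellTiter-Glo luminescence; AC50 from Hill-equation fits of concentration-response data.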

Experiment [12] deals with Bile acid receptor (Homo sapiens) (UniProt Q96RI1). As to the kind of experiment: qHTS assay for small molecule agonists of farnesoid X receptor signaling (AID 588527).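 Also: 0% = vehicle basal and 100% = reference agonist.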 The conditions noted are these: HEK293T FXR-UAS-bla, beta-lactamase ratio, 16 h; stronger effect = higher value. The method, boiled down: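 Read-out: beta-lactamase reporter fluorescence with CCF4 substrate in GeneBLAzer FXR-UAS-bla HEK293T cells, after 16 h compound exposure at 37 C. Response scaled between DMSO basal (0%) and chenodeoxycholic acid at 100 uM (100%).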
Sequence of Bile acid receptor (Homo sapiens) (Q96RI1 whole entry, looked up): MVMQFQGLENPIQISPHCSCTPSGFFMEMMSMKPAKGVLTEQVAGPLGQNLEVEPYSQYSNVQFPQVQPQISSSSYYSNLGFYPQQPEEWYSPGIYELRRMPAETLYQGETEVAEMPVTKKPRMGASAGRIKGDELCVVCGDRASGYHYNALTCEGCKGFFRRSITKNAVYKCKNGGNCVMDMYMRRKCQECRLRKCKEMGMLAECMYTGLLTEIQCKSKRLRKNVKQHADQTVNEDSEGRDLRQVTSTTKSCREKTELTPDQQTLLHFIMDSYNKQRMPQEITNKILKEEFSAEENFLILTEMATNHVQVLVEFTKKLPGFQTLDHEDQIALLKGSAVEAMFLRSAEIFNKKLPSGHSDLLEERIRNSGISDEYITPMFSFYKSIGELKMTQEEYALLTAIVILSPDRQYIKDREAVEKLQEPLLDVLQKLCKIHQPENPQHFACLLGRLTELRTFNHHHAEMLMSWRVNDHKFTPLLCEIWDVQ

Experiment [13] can be described thus: qHTS assay for small molecule antagonists of peroxisome proliferator-activated receptor delta signaling (AID 588535).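 Also: cells co-treated with a PPAR-delta agonist as stimulator during compound exposure.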 Conditions: HEK293T PPARd-UAS-bla, beta-lactamase FRET ratio, 18 h; 460 nm channel. The method, boiled down: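 Antagonist-mode beta-lactamase reporter (GeneBLAzer PPAR-delta-UAS-bla) in HEK293T cells, 2% charcoal/dextran FBS, 4000 cells/well. Compound titrations, 18 h at 37 C; CCF4 ratio read, IC50 and efficacy from Hill fits.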

In experiment [14] the target is Nuclear receptor ROR-gamma (Homo sapiens) (UniProt P51449). As to the kind of experiment: qHTS assay for small molecule antagonists of the retinoid-related orphan receptor gamma (ROR-gamma) signaling pathway (AID 651802; active = well fitted curve in the direction sought with a large enough effect; an effect the other way counts as inactive or inconclusive;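 also: luciferase reporter luminescence driven by ROR response element; % is scaled to controls: 0 for no effect and ±100 for the full control effect; nearly all actives have a fitted effect of over 60% in size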). The conditions noted are these: ROR-gamma antagonist cell reporter assay; series mostly up to 92.2 µM. The method, boiled down:
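CHO cells with TET-inducible ROR-gamma and RORE-luciferase reporter, dosed then doxycycline-induced. After 16 h at 37C, One-Glo luminescence read; decreased signal indicates antagonism.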

A short description of experiment [15]: Cell Viability - LYMP2-024 (AID 988; active = well fitted curve in the direction sought with a large enough effect; an effect the other way counts as inactive or inconclusive;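 also: plate controls were DMSO only for no effect and 92 µM tetraoctylammonium bromide for full effect; nearly all actives have a fitted effect of over 60% in size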). The conditions noted are these: LYMP2-024 lymphoblastoid cell viability; series mostly up to 92.2 µM. The method, boiled down:
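Human lymphoblastoid LYMP2-024 cells (2500/well) rested 5 hr, then treated with compound for 24 hr at 37 C in complete medium. Viability was measured as intracellular ATP by CellTiter-Glo luminescence. AC50 values came from Hill-equation fits.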

The target of experiment [16] is Vitamin D3 receptor (Homo sapiens) (UniProt P11473). As to the kind of experiment: qHTS assay for small molecule agonists of vitamin D receptor signaling (AID 588543).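 Also: 0% = DMSO basal and 100% = reference agonist control.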 The conditions noted are these: HEK293T VDR-UAS-bla, beta-lactamase ratio, 16 h; series mostly up to 76.8 µM. The method, boiled down: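 VDR-UAS-bla HEK293T cells, 2000/well, 2% charcoal-stripped FBS; compound titration 16 h at 37 C; CCF4 beta-lactamase ratio read. Normalized to 50 nM 1-alpha,25-dihydroxyvitamin D3 (100%) and DMSO; Hill fit gives EC50, efficacy.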
Sequence of Vitamin D3 receptor (Homo sapiens) (P11473 whole entry, looked up): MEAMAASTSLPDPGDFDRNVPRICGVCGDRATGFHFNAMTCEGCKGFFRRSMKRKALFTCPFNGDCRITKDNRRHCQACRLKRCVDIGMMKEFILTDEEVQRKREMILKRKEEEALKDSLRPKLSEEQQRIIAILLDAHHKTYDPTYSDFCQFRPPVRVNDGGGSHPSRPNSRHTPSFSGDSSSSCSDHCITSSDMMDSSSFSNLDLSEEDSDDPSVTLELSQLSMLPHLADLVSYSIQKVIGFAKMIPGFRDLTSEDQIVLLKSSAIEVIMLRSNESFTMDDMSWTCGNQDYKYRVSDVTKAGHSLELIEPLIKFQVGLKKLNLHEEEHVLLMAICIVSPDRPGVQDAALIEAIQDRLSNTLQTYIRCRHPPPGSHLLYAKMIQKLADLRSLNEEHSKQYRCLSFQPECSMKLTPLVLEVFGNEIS

For experiment [17], the target named is Tumor necrosis factor (Homo sapiens) (UniProt P01375). As to the kind of experiment: qHTS assay to identify small molecules that stimulate Tumor Necrosis Factor-alpha (TNF-alpha) secretion (AID 651757; active = well fitted curve in the direction sought with a large enough effect in the signal ratio; the % refers to the signal ratio; also: 0% is about no effect). The conditions noted are these: Human cells, HTRF 665/615 ratio; series mostly up to 92.2 µM. Summed up:
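THP-1 cells (3000/well) exposed to compounds 17 hrs at 37 C. Secreted TNF-alpha detected by HTRF with cryptate- and XL665-labeled anti-TNF-alpha antibodies after 3 hr at room temperature.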

The nature of experiment [18]: MultiTox-Fluor Cytotoxicity Assay - LYMP1-002 - Dead Cells (AID 960; active = well fitted curve in the direction sought with a large enough effect; an effect the other way counts as inactive or inconclusive;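 also: 0% = DMSO and 100% = tetraoctylammonium bromide; nearly all actives have a fitted effect of over 60% in size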). Conditions: LYMP1-002 lymphoblastoid cells, dead-cell protease fluorescence; series mostly up to 46.1 µM. Summed up: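 Human lymphoblastoid LYMP1-002 cells, 2500/well, treated 16 h at 37 C; dead-cell protease cleavage of bis-AAF-R110 read by fluorescence (485/520); normalized to DMSO and 15 uM tetraoctylammonium bromide; AC50 from Hill fit.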

Sequence of Estrogen receptor (Homo sapiens) (P03372 whole entry, looked up): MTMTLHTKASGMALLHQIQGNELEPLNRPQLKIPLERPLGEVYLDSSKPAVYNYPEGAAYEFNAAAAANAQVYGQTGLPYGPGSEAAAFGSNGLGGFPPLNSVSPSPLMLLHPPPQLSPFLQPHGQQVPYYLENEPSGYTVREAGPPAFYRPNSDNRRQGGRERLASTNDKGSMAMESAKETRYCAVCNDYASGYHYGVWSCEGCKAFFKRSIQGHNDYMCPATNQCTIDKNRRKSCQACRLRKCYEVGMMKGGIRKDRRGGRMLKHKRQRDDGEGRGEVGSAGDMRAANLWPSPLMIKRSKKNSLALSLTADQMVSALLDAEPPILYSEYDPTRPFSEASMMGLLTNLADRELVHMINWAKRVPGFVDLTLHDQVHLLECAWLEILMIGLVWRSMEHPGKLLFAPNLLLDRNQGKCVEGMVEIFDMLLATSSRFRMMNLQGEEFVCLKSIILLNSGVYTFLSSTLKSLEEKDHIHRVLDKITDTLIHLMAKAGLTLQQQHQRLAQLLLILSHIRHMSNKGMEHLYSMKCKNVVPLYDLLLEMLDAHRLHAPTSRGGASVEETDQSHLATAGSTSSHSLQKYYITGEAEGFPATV
Sequence of Tumor necrosis factor (Homo sapiens) (P01375 whole entry, looked up): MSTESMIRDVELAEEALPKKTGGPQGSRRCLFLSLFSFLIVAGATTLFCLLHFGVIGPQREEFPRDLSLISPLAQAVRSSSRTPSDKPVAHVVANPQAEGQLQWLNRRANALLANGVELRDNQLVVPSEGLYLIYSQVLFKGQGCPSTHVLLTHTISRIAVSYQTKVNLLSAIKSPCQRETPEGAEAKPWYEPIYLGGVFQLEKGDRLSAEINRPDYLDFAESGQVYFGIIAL
Sequence of Peroxisome proliferator-activated receptor gamma (Homo sapiens) (P37231 whole entry, looked up): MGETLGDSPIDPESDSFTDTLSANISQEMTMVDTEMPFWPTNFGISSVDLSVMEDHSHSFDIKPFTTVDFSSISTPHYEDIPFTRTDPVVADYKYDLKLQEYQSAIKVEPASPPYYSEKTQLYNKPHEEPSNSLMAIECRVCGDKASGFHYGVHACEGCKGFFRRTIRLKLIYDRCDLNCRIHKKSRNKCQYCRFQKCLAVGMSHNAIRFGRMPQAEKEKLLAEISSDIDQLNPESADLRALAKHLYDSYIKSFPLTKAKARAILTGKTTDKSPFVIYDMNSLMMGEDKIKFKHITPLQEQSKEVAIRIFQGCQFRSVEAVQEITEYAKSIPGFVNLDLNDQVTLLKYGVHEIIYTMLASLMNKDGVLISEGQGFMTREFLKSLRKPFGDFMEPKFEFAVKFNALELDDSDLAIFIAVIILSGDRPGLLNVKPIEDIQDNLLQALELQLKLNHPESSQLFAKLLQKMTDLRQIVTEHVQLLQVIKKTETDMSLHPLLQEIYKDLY
Sequence of Nuclear receptor ROR-gamma (Homo sapiens) (P51449 whole entry, looked up): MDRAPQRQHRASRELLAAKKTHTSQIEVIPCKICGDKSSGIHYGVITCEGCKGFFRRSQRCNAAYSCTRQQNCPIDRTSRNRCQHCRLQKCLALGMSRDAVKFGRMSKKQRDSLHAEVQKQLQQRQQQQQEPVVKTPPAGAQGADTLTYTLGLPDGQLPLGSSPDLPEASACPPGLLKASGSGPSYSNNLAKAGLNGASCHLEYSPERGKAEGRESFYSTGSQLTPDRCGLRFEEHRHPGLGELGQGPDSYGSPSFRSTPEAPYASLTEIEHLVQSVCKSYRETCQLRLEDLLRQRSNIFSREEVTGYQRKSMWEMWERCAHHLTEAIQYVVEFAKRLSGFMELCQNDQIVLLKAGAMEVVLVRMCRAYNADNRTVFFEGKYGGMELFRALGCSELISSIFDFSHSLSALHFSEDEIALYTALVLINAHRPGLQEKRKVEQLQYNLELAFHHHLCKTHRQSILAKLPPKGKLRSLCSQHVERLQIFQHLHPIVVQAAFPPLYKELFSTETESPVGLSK

As for `CN(C)c1ccc(N(C)C)cc1`, the Potency entry in experiment [1], in experiment [2], in experiment [6] and in experiment [9] was “inactive” throughout. Also, the activation in experiment [3] was 1.15% (inactive); in [8], 0.946% (inactive). Moreover, the result in experiment [4] and in experiment [5] was inactive. The Potency in [7] was 42.2 µM (active).
Turning to `Nc1c(Br)cc([N+](=O)[O-])cc1[N+](=O)[O-]`, the Potency in experiment [10] was > 92 µM (inactive); in experiment [9] it was 26.6 µM (active). Besides, the Potency entry in experiment [1], in experiment [11], in experiment [2] and in experiment [14] was “inactive” throughout. Further, the activation in experiment [12] was 0.276% (inactive); in experiment [8], -0.945% (inactive). The max response in experiment [13] was determined as 33.6%.
With `Nc1ccc(Cc2ccc(N)c(Cl)c2)cc1Cl`, the Potency is > 92 µM (inactive) in experiment [10] and 39.8 µM (active) in experiment [6]. The Potency result in experiment [1], in experiment [11] and in [15] was “inactive” in each case. Moreover, the activation in experiment [3] is -1.55% (inactive). The outcome in experiment [16] and in [17] was inactive.
Take `CCCC[N+](=O)[O-]`: the Potency in experiment [10] was > 92 µM (inactive). In addition, the Potency entry in [1], in experiment [11], in experiment [18], in [2], in experiment [7] and in experiment [9] was “inactive” throughout. Also, the activation in [12] is -0.886% (inactive); in experiment [8] it was -0.304% (inactive). Further, the outcome in experiment [4], in [5], in [16] and in experiment [17] was inactive.
`COC(C)(C)C`: the Potency in experiment [10] was > 92 µM (inactive). The Potency entry in [1], in [7] and in experiment [9] was “inactive” in each case. Besides, the max response in [13] is -16.9%. The outcome in [16] and in experiment [17] was inactive. Further, the activation in experiment [8] is 1.85% (inactive).
